17 targets from the supplement of paper PMC11001985 can be followed below.

A number with no mark means an inactive call.

Chain of UniProt P12429 (P12429 whole entry): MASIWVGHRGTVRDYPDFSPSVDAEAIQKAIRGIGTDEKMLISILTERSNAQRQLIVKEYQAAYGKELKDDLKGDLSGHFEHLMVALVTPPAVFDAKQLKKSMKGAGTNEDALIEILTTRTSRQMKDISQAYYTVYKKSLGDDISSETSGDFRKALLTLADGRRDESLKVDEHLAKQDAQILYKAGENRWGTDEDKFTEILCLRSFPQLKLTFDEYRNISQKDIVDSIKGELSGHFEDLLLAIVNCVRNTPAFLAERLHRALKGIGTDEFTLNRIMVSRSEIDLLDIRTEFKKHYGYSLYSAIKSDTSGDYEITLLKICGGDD
Chain of UniProt Q15149 (Q15149 whole entry): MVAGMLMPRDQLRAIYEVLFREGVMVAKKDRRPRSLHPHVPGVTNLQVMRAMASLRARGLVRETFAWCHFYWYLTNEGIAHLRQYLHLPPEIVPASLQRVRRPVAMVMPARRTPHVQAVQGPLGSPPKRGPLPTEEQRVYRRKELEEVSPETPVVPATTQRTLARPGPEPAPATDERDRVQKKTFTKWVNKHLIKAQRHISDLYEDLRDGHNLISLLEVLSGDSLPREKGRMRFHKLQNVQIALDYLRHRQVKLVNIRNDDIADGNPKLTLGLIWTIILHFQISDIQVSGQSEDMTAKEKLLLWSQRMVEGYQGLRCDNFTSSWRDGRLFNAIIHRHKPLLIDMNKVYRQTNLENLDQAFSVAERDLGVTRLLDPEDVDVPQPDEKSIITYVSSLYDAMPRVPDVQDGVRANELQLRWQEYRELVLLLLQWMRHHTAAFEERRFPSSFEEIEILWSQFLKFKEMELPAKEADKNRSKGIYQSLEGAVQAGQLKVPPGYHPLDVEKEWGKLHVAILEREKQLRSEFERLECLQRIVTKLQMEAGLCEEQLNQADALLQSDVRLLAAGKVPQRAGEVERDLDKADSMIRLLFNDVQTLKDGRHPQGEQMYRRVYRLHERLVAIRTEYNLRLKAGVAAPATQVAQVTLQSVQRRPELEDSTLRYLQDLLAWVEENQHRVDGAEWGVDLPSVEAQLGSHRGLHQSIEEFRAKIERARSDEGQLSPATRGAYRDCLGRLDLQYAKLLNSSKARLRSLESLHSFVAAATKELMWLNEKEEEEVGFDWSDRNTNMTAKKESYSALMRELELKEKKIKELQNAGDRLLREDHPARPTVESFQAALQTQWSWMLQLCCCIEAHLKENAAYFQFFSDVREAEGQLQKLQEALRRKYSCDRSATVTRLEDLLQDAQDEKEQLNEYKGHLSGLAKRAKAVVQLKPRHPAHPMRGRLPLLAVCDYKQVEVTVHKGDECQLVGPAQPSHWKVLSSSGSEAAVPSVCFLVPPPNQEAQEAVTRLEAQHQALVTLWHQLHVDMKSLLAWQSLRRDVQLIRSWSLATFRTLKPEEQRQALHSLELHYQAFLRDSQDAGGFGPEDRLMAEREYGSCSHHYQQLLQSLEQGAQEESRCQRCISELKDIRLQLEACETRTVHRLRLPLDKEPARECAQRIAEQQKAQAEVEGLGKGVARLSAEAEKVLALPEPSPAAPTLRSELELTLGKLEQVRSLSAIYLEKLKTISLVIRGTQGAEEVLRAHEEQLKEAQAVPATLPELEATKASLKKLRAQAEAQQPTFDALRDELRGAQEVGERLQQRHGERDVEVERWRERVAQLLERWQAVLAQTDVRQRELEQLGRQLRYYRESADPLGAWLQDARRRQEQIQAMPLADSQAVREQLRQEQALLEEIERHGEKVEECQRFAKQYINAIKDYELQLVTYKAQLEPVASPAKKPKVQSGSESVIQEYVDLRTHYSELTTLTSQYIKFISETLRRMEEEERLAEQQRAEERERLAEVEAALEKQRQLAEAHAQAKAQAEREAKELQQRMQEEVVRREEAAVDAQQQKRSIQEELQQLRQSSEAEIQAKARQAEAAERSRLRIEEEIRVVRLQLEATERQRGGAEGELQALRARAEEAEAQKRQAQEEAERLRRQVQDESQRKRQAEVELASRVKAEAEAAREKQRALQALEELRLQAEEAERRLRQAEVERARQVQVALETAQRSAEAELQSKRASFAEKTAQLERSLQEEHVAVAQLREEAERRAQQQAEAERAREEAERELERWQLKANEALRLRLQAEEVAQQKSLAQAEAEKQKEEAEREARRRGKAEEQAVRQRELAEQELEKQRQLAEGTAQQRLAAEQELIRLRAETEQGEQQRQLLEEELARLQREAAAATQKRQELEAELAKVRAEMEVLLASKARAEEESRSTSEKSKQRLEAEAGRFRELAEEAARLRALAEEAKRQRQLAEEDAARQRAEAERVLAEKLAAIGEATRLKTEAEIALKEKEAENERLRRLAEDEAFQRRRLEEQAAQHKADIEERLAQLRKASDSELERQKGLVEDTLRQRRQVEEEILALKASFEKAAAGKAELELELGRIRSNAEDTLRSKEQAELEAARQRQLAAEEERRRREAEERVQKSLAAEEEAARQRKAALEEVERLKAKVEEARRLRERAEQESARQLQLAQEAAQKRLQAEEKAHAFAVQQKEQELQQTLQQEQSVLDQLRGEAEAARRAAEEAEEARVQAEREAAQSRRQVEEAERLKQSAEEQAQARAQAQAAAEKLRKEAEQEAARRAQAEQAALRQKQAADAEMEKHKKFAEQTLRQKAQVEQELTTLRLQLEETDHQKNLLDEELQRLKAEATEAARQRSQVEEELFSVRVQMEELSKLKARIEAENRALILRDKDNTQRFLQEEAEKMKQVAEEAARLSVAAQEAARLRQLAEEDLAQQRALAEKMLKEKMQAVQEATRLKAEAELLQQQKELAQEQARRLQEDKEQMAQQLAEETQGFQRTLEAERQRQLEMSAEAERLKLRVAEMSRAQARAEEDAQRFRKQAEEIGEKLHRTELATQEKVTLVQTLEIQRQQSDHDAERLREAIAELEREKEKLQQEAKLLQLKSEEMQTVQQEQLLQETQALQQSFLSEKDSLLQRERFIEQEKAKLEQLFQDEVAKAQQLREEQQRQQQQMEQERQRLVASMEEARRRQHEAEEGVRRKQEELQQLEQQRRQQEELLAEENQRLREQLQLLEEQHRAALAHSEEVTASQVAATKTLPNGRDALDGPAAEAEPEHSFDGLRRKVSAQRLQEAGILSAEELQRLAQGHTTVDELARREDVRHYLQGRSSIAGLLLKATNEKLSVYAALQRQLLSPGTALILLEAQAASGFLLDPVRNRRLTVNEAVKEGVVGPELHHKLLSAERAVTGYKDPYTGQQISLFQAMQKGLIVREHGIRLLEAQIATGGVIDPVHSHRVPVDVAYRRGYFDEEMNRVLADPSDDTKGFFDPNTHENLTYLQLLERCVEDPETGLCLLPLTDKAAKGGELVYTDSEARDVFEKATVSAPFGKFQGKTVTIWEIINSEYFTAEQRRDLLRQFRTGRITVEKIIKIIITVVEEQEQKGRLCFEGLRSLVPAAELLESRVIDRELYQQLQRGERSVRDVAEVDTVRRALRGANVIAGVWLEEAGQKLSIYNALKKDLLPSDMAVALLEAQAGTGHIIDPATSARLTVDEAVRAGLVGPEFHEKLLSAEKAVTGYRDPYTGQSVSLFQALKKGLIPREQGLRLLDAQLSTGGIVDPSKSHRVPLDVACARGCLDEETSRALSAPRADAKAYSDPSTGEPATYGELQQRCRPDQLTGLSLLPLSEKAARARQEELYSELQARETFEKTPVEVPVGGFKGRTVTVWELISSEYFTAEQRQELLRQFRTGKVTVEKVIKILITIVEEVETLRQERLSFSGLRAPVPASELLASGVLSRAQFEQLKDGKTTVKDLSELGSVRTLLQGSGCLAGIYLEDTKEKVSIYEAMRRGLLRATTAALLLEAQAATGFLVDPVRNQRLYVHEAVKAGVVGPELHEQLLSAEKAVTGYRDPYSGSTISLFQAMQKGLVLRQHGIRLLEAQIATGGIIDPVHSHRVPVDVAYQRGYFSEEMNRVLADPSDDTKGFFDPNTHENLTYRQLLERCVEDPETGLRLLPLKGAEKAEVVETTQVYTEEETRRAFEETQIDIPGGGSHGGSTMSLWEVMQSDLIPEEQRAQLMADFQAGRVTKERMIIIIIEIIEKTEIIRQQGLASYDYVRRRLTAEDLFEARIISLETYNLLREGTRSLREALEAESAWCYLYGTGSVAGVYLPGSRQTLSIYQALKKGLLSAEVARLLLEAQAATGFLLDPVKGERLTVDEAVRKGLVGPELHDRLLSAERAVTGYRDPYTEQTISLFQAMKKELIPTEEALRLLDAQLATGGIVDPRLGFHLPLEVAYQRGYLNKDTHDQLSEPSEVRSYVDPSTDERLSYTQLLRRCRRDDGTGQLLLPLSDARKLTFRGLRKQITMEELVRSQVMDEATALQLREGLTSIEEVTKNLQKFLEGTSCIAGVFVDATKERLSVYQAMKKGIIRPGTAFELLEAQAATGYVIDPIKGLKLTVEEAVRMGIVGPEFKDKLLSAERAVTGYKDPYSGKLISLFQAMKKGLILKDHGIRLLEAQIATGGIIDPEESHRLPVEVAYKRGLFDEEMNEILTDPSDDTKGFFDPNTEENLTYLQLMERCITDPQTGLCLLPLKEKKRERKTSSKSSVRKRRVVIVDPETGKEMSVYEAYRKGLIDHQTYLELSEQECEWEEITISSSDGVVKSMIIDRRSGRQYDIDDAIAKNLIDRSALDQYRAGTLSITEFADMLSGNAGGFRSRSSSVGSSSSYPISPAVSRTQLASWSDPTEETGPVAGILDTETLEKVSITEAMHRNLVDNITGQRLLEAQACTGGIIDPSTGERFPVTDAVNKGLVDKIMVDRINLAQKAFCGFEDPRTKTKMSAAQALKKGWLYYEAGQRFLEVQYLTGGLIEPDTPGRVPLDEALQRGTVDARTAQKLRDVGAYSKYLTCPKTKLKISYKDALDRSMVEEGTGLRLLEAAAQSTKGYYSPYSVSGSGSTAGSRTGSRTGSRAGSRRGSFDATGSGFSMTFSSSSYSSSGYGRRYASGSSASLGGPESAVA
Chain of UniProt Q9Y5J9 (Q9Y5J9 whole entry): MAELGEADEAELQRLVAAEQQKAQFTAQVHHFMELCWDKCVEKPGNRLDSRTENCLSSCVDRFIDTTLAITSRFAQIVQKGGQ

Compound in the assay: C#CCNC(=O)CCSSCCC(=O)NCCc1ccc(C=O)c(C=O)c1
Put plainly: lysine labeling ratio R10:1 (500 µM / 50 µM probe), SILAC-ABPP in living cells; higher = lower intrinsic lysine reactivity toward the probe, active = 2 or less. The settings on record: HeLa; probe concentrations 500 vs 50 µM. Put shortly:
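The two probe levels, 50 µM and 500 µM, of an alkyne-tagged, disulfide-linked lysine probe were applied to living light and heavy SILAC HeLa cells in PBS at room temperature, and the labels were run in both forward and reverse orientation. Mixed lysates underwent biotin-azide click chemistry, trypsin digestion, neutravidin capture, DTT release and alkylation before LC-MS/MS on a TIMS-TOF Pro. R is the filtered median high-probe/low-probe MS1 peptide ratio for each lysine, summarised as the median over forward and reverse replicates. Nothing above 20 is reported; such values are set to 20.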
On to “TIMM8B (lysine site: K80) (UniProt Q9Y5J9)”, for which the “lysine labeling ratio R10:1” value was 1.18 (active).
Next, “GPI (lysine site: K454) (UniProt P06744)”: 2.77.
Next, “CD109 (lysine site: K494) (UniProt Q6YHK3)”: 8.05; UniProt P17612 (lysine site: K48): 1.56 (active); “MCAM (lysine site: K134) (UniProt P43121)”: 3.83.
For “ATAD3B (lysine site: K46) (UniProt Q5T9A4)”, the “lysine labeling ratio R10:1” value was 3.54.
Regarding “RPL35A (lysine site: K95) (UniProt P18077)”, the “lysine labeling ratio R10:1” value is 3.1.
Regarding “JPT2 (lysine site: K90) (UniProt Q9H910)”, the “lysine labeling ratio R10:1” value was 5.53.
Next, “RDX (lysine site: K520) (UniProt P35241)”: 1.76 (active); “RPL28 (lysine site: K135) (UniProt P46779)”: 3.84; “UGT8 (lysine site: K195) (UniProt Q16880)”: 1.49 (active).
Take “PLXND1 (lysine site: K1182) (UniProt Q9Y4D7)”: the “lysine labeling ratio R10:1” value is 0.824 (active).
Regarding UniProt P22413 (lysine site: K465), the “lysine labeling ratio R10:1” value was 1.52 (active).
With UniProt Q15149 (lysine site: K4584), the “lysine labeling ratio R10:1” value is 0.906 (active).
Regarding “ANXA3 (lysine site: K263) (UniProt P12429)”, the “lysine labeling ratio R10:1” value is 1.92 (active).
The same measure for “ERP29 (lysine site: K137) (UniProt P30040)”: 6.12; for “MYH9 (lysine site: K1648) (UniProt P35579)”: 1.22 (active).
